Screening data deposited in PubChem BioAssay by National Center for Advancing Translational Sciences (NCATS).
Only some compounds are listed: those with a hit (about 7.8% of all), similar ones and a draw of the others.
LASV entry inh = blocks Lassa virus binding to or entry into cells; Lassa virus pseudotype entry inhibition, cell reporter; Potency, µM (titrated, usually from 37.9 µM), for inactives: top-dose activity change, negative = inhibition, actives largely listed as inhibitors; 300,000 compounds, 1.2% hits; calls by dose curve; tested in HEK293 cells; note: potency is the fitted concentration of half-maximal effect; nearly all actives have a fitted effect of over 50% in size
HCV inhibitor = blocks hepatitis C virus. Huh7.5.1 HCVcc-Cre infection, luciferase reporter, 44 h. Potency, µM (titrated, usually from 41.8 µM), inactives show at the highest dose activity change, negative = inhibition, most hits filed as inhibitors. 340,000 compounds, 3.4% hits. AID 651820; active = well fitted inhibition curve with a large enough effect; inconclusive = small, poorly fitted or top-dose-only effect, or another doubt; inactive = no such curve, though single readings can be large or run the other way; note: potency is the fitted concentration of half-maximal effect
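After 44 h co-culture of compound, cells and HCVcc-Cre (~0.5 moi), substrate is added for 15 min at room temperature and luciferase measured over 15 sec. Cells were seeded at 1,000/well and pre-cultured 4 h.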
Vaccinia Venus = vaccinia inhibition (Venus reporter) | Vaccinia virus Venus reporter expression, fluorescence | Potency, µM (highest dose often 36.5 µM), for inactives: at the top dose activity change, negative = inhibition, actives largely listed as inhibitors | 330,000 compounds, 0.46% hits; calls by dose curve; tested in A549 cells; note: potency is the fitted concentration of half-maximal effect; nearly all actives have a fitted effect of over 30% in size
HCMV antiviral = human cytomegalovirus inhibition. HFF cells, HCMV-luciferase reporter, 72 h; active compounds read low. activity change, negative = inhibition, % at 57.5 µM. 410,000 compounds, 4.5% hits. AID 1259415; in the data active = activity change below about -60%; inconclusive = no clear call, values can overlap the other calls; inactive = above about -39%
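Two-dose cell screen: HFF monolayers treated with compounds and infected with luciferase-expressing HCMV at 1 PFU/cell, 72 h at 37C, then lysed for luciferase measurement.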
Vaccinia mCherry = vaccinia inhibition (mCherry reporter). Vaccinia virus mCherry reporter infection, fluorescence. Potency, µM (doses to about 36.5 µM), without a hit: at the top dose activity change, negative = inhibition, usual class: inhibitors. 310,000 compounds, 0.63% hits. AID 720579; calls by dose curve; tested in A549 cells; note: potency is the fitted concentration of half-maximal effect; nearly all actives have a fitted effect of over 35% in size
Marburg entry inh = blocks Marburg virus binding to or entry into cells | Potency, µM (series often up to 37.8 µM), without a hit: at the top dose activity change, negative = inhibition, most hits filed as inhibitors | 300,000 compounds, 1.8% hits | AID 540276 | Marburg virus pseudotyped entry inhibition, cell reporter; calls by dose curve; tested in HEK293 cells; note: potency is the fitted concentration of half-maximal effect
* hit, by the source's call; i = inactive; u = inconclusive; x = no result given; ! = a repeat was not active; [ ] = dose if it differs, or a comment. % is set by controls: 0 for no effect and ±100 for the full control effect.

SMILES	LASV entry inh	HCV inhibitor	Vaccinia Venus	HCMV antiviral	Vaccinia mCherry	Marburg entry inh
C[C@@H]1CCCCO[C@H](CN(C)Cc2ccc(C(F)(F)F)cc2)[C@H](C)CN([C@@H](C)CO)C(=O)c2cc(NC(=O)Cc3ccccc3)ccc2O1	x	x	11µM*	-81*	u	x
Cc1ccc2[nH]c3c(c2c1)CCCC3NC(=O)CCl (stereo not drawn)	8.9µM*	u	-29%	x	-25%	5.6µM*
Cc1cn2c(=O)cc(COc3cccc(NC(=O)c4ccc(C(C)(C)C)cc4)c3)nc2s1	7%[46.1 µM]	x	-9%[7.34 µM]	-20	i[7.34 µM]	u
O=C(Nc1ccccc1)c1ccc(Br)c(S(=O)(=O)N2CCCCC2)c1	u	x	-23%	0	-17%	x
O=C(/C=C/c1cccnc1)/C=C/c1cccnc1	x	u	x	-97*	x	x
CCc1ccc(C(=O)c2cn(CC(=O)Nc3ccc4c(c3)OCO4)c3ccc(Cl)cc3c2=O)cc1	16%[46.1 µM]	x	u	-6	-26%	11%[46.1 µM]
COc1ccc(S(=O)(=O)N(CC(=O)NCc2ccccc2OC)c2ccc(C)cc2)cc1	-20%[46.1 µM]	x	u	-68*	u	x
Cc1ccc(NC(=O)C[n+]2cc(-c3ccccc3)n3c2CCC3)c(C)c1	0%[46.1 µM]	-18%	0%	u	14%	-9%[46.1 µM]
CC1=NN(c2ccccc2)C(=O)/C1=C\C=C1/N(C)c2ccccc2C1(C)C	u	u	-2%	-38	-10%	11µM*
O=C1CCC[C@@H]2[C@@H](Cc3ccccc3)[C@@H](Nc3ccccc3)C[C@@H]3CCN1[C@@H]32	x	x	-9%	x	i	x
O=C1CN(S(=O)(=O)c2ccccc2)CCN1	-2%	-2%	3%	12	-6%	4%
Cc1ccc(NNC(=O)C(O)(c2cccc(C(F)(F)F)c2)c2cccc(C(F)(F)F)c2)cc1	u	u	u	-89*	u	u
COc1ccc(-c2ccc3oc(-c4ccc(OC)cc4)c(-c4ccc(OC)cc4)c3c2)cc1	x	11%	-4%	-8	i	x
COc1ccccc1CNC(=O)c1[nH]c(C)c(C(C)=O)c1C	x	-28%	x	34	x	x
CCCOc1ccccc1OCC(=O)Nc1ccc(S(=O)(=O)N2CCCCC2)cc1	u	u	-24%	-12	-26%	u
CCN1CCN(C(=O)Cn2ncc3c4ccccc4n(Cc4c(C)cc(C)cc4C)c3c2=O)CC1	-25%[46.1 µM]	x	3%[7.34 µM]	-60*	-3%[7.34 µM]	u
O=C1N=C2CCCCC2=C1c1sc(N[S+](=O)([O-])C2CCCCC2)nc1O	x	x	x	x	x	16%[46.1 µM]
CCn1c2ccccc2c2cc(C#N)c(N)nc21	x	13µM*	x	-5	x	x
Cc1nc(-c2ccccc2)sc1-c1nc(-c2ccncc2)ncc1S(=O)(=O)c1ccccc1	u	u	-6%	-82*	-10%	4.5µM*
C=Cc1ccc(Cn2c(=O)n(CC3CCC(C(=O)NC(C)C)CC3)c(=O)c3sccc32)cc1 (stereo not drawn)	4%[46.1 µM]	x	-23%	-8	-24%	x
S=C1SCN(Cc2ccco2)CN1Cc1ccco1	u	14µM*	-20%	-99*	u	u
O=C(Nc1ccccc1)c1ccc(-c2ccc([N+](=O)[O-])cc2)o1	-9%	-15%	-15%	-66*	-4%	15%[46.1 µM]
CS(=O)(=O)Nc1ccc(C(=O)Nc2ccc(S(=O)(=O)N3CCCCC3)cc2)cc1	-1%	-24%	-19%	-76*	-19%	0%
COc1ccccc1N1CCN(c2nc3c(S(=O)(=O)c4ccc(C)c(C)c4)nnn3c3ccc(Cl)cc23)CC1	x	x	-17%	16	-16%	-13%[46.1 µM]
COc1cc(S(=O)(=O)N2CCC(O)(c3cccc(C(F)(F)F)c3)CC2)ccc1-n1cnnn1	0%	1.6µM*!	-27%	-27	-9%	2%
SMILES	LASV entry inh	HCV inhibitor	Vaccinia Venus	HCMV antiviral	Vaccinia mCherry	Marburg entry inh
N#CC1=C2N=C(N)c3ccccc3N2C2=C(C(=O)CCC2)C1c1ccccc1F (stereo not drawn)	x	6%	x	16	x	x
COc1ccccc1C1CN(Cc2cccnc2)Cc2ccccc2O1 (stereo not drawn)	x	x	6%	x	-12%	x
Cc1c(C(=O)Nc2ccc(-c3nnc4n3CCCCC4)cc2)oc2c1ccc1ccccc12	u	-57%	u	u	14µM*	u
COc1ccc(C(=O)C(CCCCC(CN(C)C)C(=O)c2ccc(OC)cc2)CN(C)C)cc1 (stereo not drawn)	u	3.5µM*	-26%	u	-15%	u
CCOc1ccc(-c2noc(-c3ccncc3)n2)cc1OCC	-8%	u	x	41	x	19%
O=C(O)CSc1nc2ccccc2nc1N1CCCCC1	-12%[46.1 µM]	x	-6%	-11	0%	2%[46.1 µM]
Cc1cccc(C)c1NC(=O)C(c1ccccc1OC(F)(F)F)N1CCN(C)CC1 (stereo not drawn)	x	x	u	-62*	-25%	x
Cc1cc(N2CCN(c3ccc(F)cc3)CC2)n2cnnc2n1	1%[46.1 µM]	x	-17%	u	-21%	-20%[46.1 µM]
CCCCOC(=O)c1ccc(NC(=O)c2csnn2)cc1	u	x	-7%	-2	-1%	u
COc1ccc(CN2Cc3ccccc3OC(c3ccccc3OC)C2)cc1O (stereo not drawn)	x	x	-20%	x	-25%	x
O=C1C(n2ccc3ccccc32)c2cccc(F)c2N1Cc1ccc(Cl)nc1 (stereo not drawn)	x	x	x	-13	x	x
O=C(CCC(=O)N/N=C/c1ccco1)N/N=C/c1ccco1	1%	16%	10%	38	-12%	u
Cc1ccc(NC(=O)Cn2cnc3c(oc4ccccc43)c2=O)cc1Cl	-18%[46.1 µM]	x	-7%	4	-12%	x
O=C(COC(=O)CNC(=O)c1ccco1)Nc1ncc(Cl)cc1Cl	x	5%	x	-100*	x	x
COc1ccc(CCNc2nc(SCc3cccc(Cl)c3)nc3ccccc23)cc1OC	13%[46.1 µM]	x	u	65	-27%	x
CN1CCN(C(c2ccc(F)cc2)c2nnnn2Cc2cccs2)CC1 (stereo not drawn)	22%	-7%	-16%	-17	i	u
Brc1ccc(/C=N/Nc2ccc3ccccc3n2)cc1	u	12%	-8%	133	-17%	-20%
COc1ccccc1N1CCN(CC(O)COc2ccc(S(=O)(=O)N3CCOCC3)cc2)CC1 (stereo not drawn)	-20%	u	-18%	-70*	-22%	u
COC(=O)c1ccc(Nc2nc(-c3ccccc3Cl)nc3ccccc23)cc1	u	x	-19%	50	-29%	x
C=C(C)C(=O)/C=C/CCC/C=C/C(=O)OCC	x	x	x	x	x	7%[14.2 µM]
O=C(Nc1ccc(Oc2ccccc2)cc1)c1ccc(F)c(S(=O)(=O)N2CCN(c3ccccc3F)CC2)c1	u	x	-25%	-79*	-26%	x
